Results reported in PubChem BioAssay (EPA / NIEHS).
Active and inactive are the calls of the source. How the source made its calls: active means hit-call score of the fitted dose curve at least 0.9, where 1 is the maximum; inactive means score below 0.9.

Assay: ATG_AP_2_CIS: Attagene CIS-FACTORIAL HepG2 Assay for human Activator Protein 2 (AP-2) (AID 2282932)
Conditions: HepG2 AP-2 cis-reporter, Attagene transcription factor profiling; actives raise or lower the signal
Method in brief: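 HepG2, transient MRTU transfection, cis-regulated reporters; 24 h compound exposure; RNA isolated, RT-PCR, 6-FAM labelling, HpaI digest, CE fluorescence. DMSO = negative control/baseline, bidirectional fit.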

Compound | outcome
Cc1ccc(Nc2ccc(O)c3c2C(=O)c2ccccc2C3=O)cc1 | inactive
c1ccc2sc(SN(C3CCCCC3)C3CCCCC3)nc2c1 | inactive
COc1nc(C)nc(N)n1 | inactive
COc1cc(C=O)ccc1OC(=O)C(C)C | inactive
CCCCCCCCCC=O | inactive
Cc1ccccc1C=O | inactive
OCc1cccnc1 | inactive
O=C(O)c1cccc(C(F)(F)F)c1 | inactive
CC(=O)OCCOC(C)=O | inactive
O=C(OCc1ccccc1)C(=O)OCc1ccccc1 | inactive
CC(C=O)Cc1ccc(C(C)C)cc1 (centres undefined) | inactive
CC(C)=CCO | inactive
Nc1cc([N+](=O)[O-])ccc1O | inactive
O=C(O)Cc1cccc2ccccc12 | inactive

Assay: ATG_BRE_CIS: Attagene CIS-FACTORIAL HepG2 Assay for human Bone Morphogenetic Protein (BMP) Response Element (BRE) (AID 2282933)
Conditions: HepG2 BMP response element reporter, Attagene transcription factor profiling; actives raise or lower the signal
Method in brief: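 Endogenous transcription factor activity at a BMP response element was monitored in transfected HepG2 cells 24 h after dosing. Fluorescent RT-PCR products were resolved by capillary electrophoresis, and activity was fitted in both directions versus DMSO.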

Compound | outcome | AC50
CO[Si](C)(OC)c1ccccc1 | inactive | 
C=CCOC(=O)CCC1CCCCC1 | inactive | 
C=C(C)[C@@H]1CC[C@@H](C)C[C@@H]1O | inactive | 
CCCCCCCCCCCCCCCCCC(=O)OCC(CC)CCCC (centres undefined) | inactive | 
Clc1sc(Cl)c(Cl)c1Cl | inactive | 
CN(C)CCCN | inactive | 
CC(=O)O[C@H](CC(=O)[O-])C[N+](C)(C)C | inactive | 
CCCC(C)C=O (centres undefined) | inactive | 
CCN(CC)c1ccc2c(-c3ccccc3C(=O)O)c3ccc(=[N+](CC)CC)cc-3oc2c1 |  | 158 µM (active)
CC1CC(OC(=O)c2ccccc2O)CC(C)(C)C1 (centres undefined) | inactive | 
Cc1cccc(C)c1[N+](=O)[O-] | inactive | 
NNc1nc(-c2ccc(N)cc2)cs1 | inactive | 
CCCCc1ccc(N)cc1 | inactive | 
CC(CCO)CCCC(C)(C)O (centres undefined) | inactive | 
CC(=O)O[C@]1(C(C)=O)CC[C@H]2[C@@H]3C[C@H](C)C4=CC(=O)CC[C@]4(C)[C@H]3CC[C@@]21C | inactive | 
